GLP1R cytotox – qHTS of GLP-1 Receptor Inverse Agonists: Cytotox Screen. Potency, µM (top dose mostly 38.3 µM), actives largely listed as inhibitors. hit rate 0.13% among 410,000. HEK293 cAMP-luciferase reporter cells, luminescence, 24 h;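 further: loss of luciferase light is scored as toxicity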
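Compound-treated cells are incubated 24 hr at 37 deg C under 5% CO2 after a 12 hour attachment period, then luciferase detection reagent is added and luminescence is measured following 12 min at room temperature; lowered signal indicates toxicity.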
Tb PFK inh – qHTS Assay to Find Inhibitors of T. brucei phosphofructokinase. Potency, µM (titrated, usually from 57.5 µM), actives largely listed as inhibitors. T. brucei PFK, ADP-Glo luminescence. hit rate 0.17% among 330,000; further: nearly all actives have a fitted effect of over 60% in size
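PFK 1.25 nM, F6P 0.5 mM, ATP 0.1 mM, 0.1 M TEA pH 8.0, 5 mM MgCl2, 0.01% Tween20, 0.1% BSA; 45 min RT. ADP-Glo readout. qHTS titration up to 57 uM; curves fitted, compounds curve-classed.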
GLP1R ag – qHTS of GLP-1 Receptor Agonists. Glucagon-like peptide 1 receptor (Homo sapiens), P43220. hit rate 0.007% among 380,000. AID 624172, 2012. Potency, µM (highest dose often 45.6 µM), most hits filed as activators. HEK293 GLP-1R CRE-luciferase, luminescence, 4-6 h; cells express a hypersensitive GLP-1R form
Pin1 inh – qHTS Assay to Find Inhibitors of Pin1; Pin1 FP peptide displacement, HiFluor488, 10 min; hit rate 0.009% among 390,000; Peptidyl-prolyl cis-trans isomerase NIMA-interacting 1 (Homo sapiens), Q13526; Potency, µM (top dose mostly 115 µM), usual class: inhibitors; active means well fitted inhibition curve with a large enough effect in the polarisation, with a control signal flat, not every such curve was filed as active; inconclusive means small, poorly fitted or top-dose-only effect, or effect the other way, or a change in a side signal; inactive means no such curve, though single readings can be large or run the other way; the % refers to the polarisation
Target sequence (Q13526 whole entry, looked up): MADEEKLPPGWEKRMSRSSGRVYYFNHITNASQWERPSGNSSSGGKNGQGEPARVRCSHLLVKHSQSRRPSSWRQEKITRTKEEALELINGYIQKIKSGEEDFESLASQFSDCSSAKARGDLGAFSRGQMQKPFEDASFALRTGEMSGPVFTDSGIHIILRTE
PGK inhibitor – qHTS Assay to Find Inhibitors of Phosphoglycerate Kinase; PGK/GAPDH coupled, Kinase-Glo luminescence, 60 min; Potency, µM (top dose mostly 57.5 µM), hits mostly inhibitors; hit rate 0.043% among 380,000; AID 602233, 2012; further: nearly all actives have a fitted effect of over 60% in size
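Luminescent ATP detection (Kinase-Glo Plus) follows a 60-minute room-temperature incubation, with wells lacking PGK as controls. Buffer: 100 mM TEA (pH 7.6), 5 mM MgCl2, 0.01% Tween-20. Coupling enzyme GAPDH (100 nM final) supplies unstable 1,3-BPG in-well.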
GLP-1R inv ag – qHTS of GLP-1 Receptor Inverse Agonists (Inhibition Mode); HEK293 GLP-1R CRE-luciferase, luminescence, 24 h; GLP-1R form is constitutively active; Potency, µM (titrated, usually from 38.3 µM), hits mostly inhibitors; hit rate 1.6% among 410,000; AID 624417, 2012; further: nearly all actives have a fitted effect of over 55% in size
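GLP-1R inverse agonism mode: basal reporter luminescence in engineered HEK293 cells measured after one day of compound exposure at 37 deg C, with a 12 min room-temperature detection step.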
Each line names hits and unclear results; the compound was inactive in the other large screens. Most compounds without a hit are left out; they make up all but 1.8% or so of the library. Unless noted, the call rests on the fitted dose curve; in most records, active means well fitted curve in the direction sought with a large enough effect; inconclusive means small, poorly fitted or top-dose-only effect, or another doubt; inactive means no such curve, though single readings can be large; an effect the other way counts as inactive or inconclusive.

CCCCNC(=O)C1C(c2ccccc2)=Nc2ccccc2N1C(=O)c1ccc(C(F)(F)F)cc1 (stereo not given)	GLP-1R inv ag inconclusive (no result: Tb PFK inh, GLP1R ag, Pin1 inh, PGK inhibitor)
O=C(c1ccc2nc(-c3ccccc3)c(-c3ccccc3)nc2c1)N1CCCCC1	GLP-1R inv ag 2.51µM
FC(F)Oc1ccc(NC(=S)NC23CC4CC(CC(C4)C2)C3)cc1	GLP1R cytotox inconclusive, GLP-1R inv ag 4.47µM
CCCCN(c1ccccc1)S(=O)(=O)c1cc2c3c(c1)C(C)C(=O)N3CCC2 (stereo not given)	Pin1 inh inconclusive (no result: Tb PFK inh, GLP1R ag)
CN(c1cccc(NC(=O)CN(c2ccc(C34CC5CC(CC(C5)C3)C4)cc2)S(C)(=O)=O)c1)S(C)(=O)=O	GLP1R cytotox 10µM, GLP-1R inv ag 3.16µM (no result: PGK inhibitor)
Cc1ccc(S(=O)(=O)N2[C@@H](c3ccc(Cl)cc3)C(C(=O)O)=CC[C@H]2c2ccc(C(C)C)cc2)cc1	GLP-1R inv ag 6.3µM (no result: Pin1 inh)
Cc1cc2oc(=O)cc(CN3CCCCC3)c2cc1C(C)C	GLP-1R inv ag inconclusive
Cc1c(C)c2c(c(C)c1OC(=O)CCC(=O)OCCO)CC[C@](C)(CCC[C@H](C)CCC[C@H](C)CCCC(C)C)O2	none (no result: GLP1R cytotox, Tb PFK inh, Pin1 inh, PGK inhibitor, GLP-1R inv ag)
Cc1ccc2c(c1)N(CCCC(=O)NCc1cccc(F)c1)C(=O)CO2	none (no result: Tb PFK inh, GLP1R ag, PGK inhibitor)
COc1ccc(NC(=O)c2cn(-c3ccccc3)nc2-c2ccc(C)cc2)cc1	GLP-1R inv ag 7.94µM (no result: Tb PFK inh, GLP1R ag)
N#CN1CCC(NC(=O)c2ccc(C(F)(F)F)cc2)CC1	none (no result: GLP1R cytotox, Tb PFK inh, GLP1R ag, PGK inhibitor, GLP-1R inv ag)
O=C(c1ccc2c3c(cccc13)CC2)C1CCCN(Cc2cccnc2)C1 (stereo not given)	GLP-1R inv ag inconclusive
O=C(NC(=S)Nc1ccc(N2CCCCC2)c(Cl)c1)c1cccs1	GLP1R cytotox 2.8µM (no result: Tb PFK inh)
O=C(Nc1cccc(F)c1)N(Cc1ccc(Cl)cc1)CC(O)C(F)(F)F (stereo not given)	GLP1R cytotox inconclusive, GLP-1R inv ag 5.6µM
Cc1ncoc1C(=O)NC1CCCc2c1cnn2-c1cc(F)cc(F)c1 (stereo not given)	none (no result: Tb PFK inh, Pin1 inh)
Cc1ccc(S(=O)(=O)N(Cc2ccccc2)c2ccccc2C(=O)N2CCCCC2)cc1	GLP1R cytotox inconclusive, GLP-1R inv ag 8.91µM
COc1cc2sc(-c3ccccc3OC)c(-c3ccc(OCCN4CCCCC4)cc3)c2cc1OC	GLP-1R inv ag inconclusive
Cc1cccc(C(=O)OCC(=O)c2c(N)n(CC(C)C)c(=O)n(C)c2=O)c1[N+](=O)[O-]	GLP-1R inv ag inconclusive
CCCN(CCC)CCCNC(=O)c1cc2c(-c3ccc(Cl)cc3)nn(C)c2s1	Pin1 inh inconclusive (no result: Tb PFK inh, GLP1R ag)
COc1cccc(C(=O)Nc2ccc(-c3nc4ccccc4s3)cc2Cl)c1	none (no result: Tb PFK inh, GLP1R ag, PGK inhibitor)
O=C(CN1C(=O)NC(c2ccccc2)(c2ccccc2)C1=O)N1CCN(c2ccc(F)cc2)CC1	GLP1R cytotox inconclusive, GLP-1R inv ag 7.94µM
CCOC(=O)c1cc2c(ccn2C)n1CC(=O)N(Cc1ccccc1)c1ccc(F)cc1	GLP-1R inv ag inconclusive
O=C(Nc1ccccc1)N(Cc1ccccc1)CC(O)C(F)(F)F (stereo not given)	none
CC(=O)c1c(C)[nH]c(C(=O)Nc2ccc(C)cn2)c1C	GLP-1R inv ag 5.6µM
Nc1ccc(C(=O)N/N=C\c2ccc(OC(=O)c3ccccc3Cl)cc2)cc1	none
O=[S+]([O-])(c1ccc(N2CCOCC2)nc1)N1CCN([S+](=O)([O-])c2c(F)cccc2F)CC1	none (no result: GLP1R cytotox, Tb PFK inh, GLP1R ag, PGK inhibitor, GLP-1R inv ag)
CCc1ccc(NC(=O)CCc2ccc(CC)o2)cc1	GLP-1R inv ag 10µM
COc1cc(C(=O)NCCOc2cc(C)cc(C)c2)cc(OC)c1OC	GLP-1R inv ag inconclusive
O=C(c1ccco1)N1CCN(c2nc(C3CC3)nc3c2nnn3Cc2ccccc2Cl)CC1	GLP-1R inv ag 10µM
CCCCCOC(=O)c1ccc(NC(=O)c2cccc(NC(=O)c3ccccc3C(=O)O)c2)cc1	GLP-1R inv ag 7.08µM
COc1ccc(OC)c(CCNC(=O)Cn2sc3nc(C)cc(C)c3c2=O)c1	Tb PFK inh 2.4µM (no result: GLP1R cytotox, GLP1R ag, Pin1 inh, PGK inhibitor, GLP-1R inv ag)

Compound activity from PubChem BioAssay.
